The list is not random: actives were taken first. Their share in the collection is about 11%.
USP30 inh: inhibitors of human USP30 deubiquitinase. Ubiquitin carboxyl-terminal hydrolase 30 (Homo sapiens), Q70CQ3. purified USP30, Ub-rhodamine cleavage fluorescence. inhibition, % at 25 µM. actives 5.3% (n = 47,000)
USP17 inh: inhibitors of human USP17 deubiquitinase. Ubiquitin carboxyl-terminal hydrolase 17-like protein 5 (Homo sapiens), A8MUK1. purified USP17, Ub-rhodamine cleavage fluorescence, 3 h. inhibition, % at 50 µM. actives 6.5% (n = 47,000)
USP28 inh: inhibitors of human USP28 deubiquitinase; Ubiquitin carboxyl-terminal hydrolase 28 (Homo sapiens), Q96RU2; purified USP28, Ub-rhodamine cleavage fluorescence, 30 min; inhibition, % at 25 µM; actives 3% (n = 47,000); AID 1645857, 2021
An asterisk follows results filed as active; i = inactive. No stated cut-off is given here; in the data, active means inhibition above about 30%; inactive means the rest.

SMILES	USP30 inh	USP17 inh	USP28 inh
CN(C)CCNC(=O)c1ncn2c1CN(CC1CC1)S(=O)(=O)c1ccccc1-2	-17	-12	-10
Cc1ccc(N2CCCS2(=O)=O)cc1NS(=O)(=O)CCc1ccccc1	i	-179	-196
COc1ccc(NC(=O)CCc2c(C)nc3c(c2C)c(=O)n(C)c(=O)n3C)cc1	-2	4	-5
Cc1cc2nc(N3CCC(C)CC3)c3ccccc3n2n1	28	3	9
CC1CC2OC2/C=C\C=C\C(=O)Cc2c(Cl)c(O)cc(O)c2C(=O)O1 (configuration not stated)	-51	4	3
CC(C)c1cc(C2CCCN2C(=O)Cc2ccccc2F)on1 (configuration not stated)	4	0	2
Cc1c(C(=O)N2CCCCCC2c2ccncc2)cnn1C(C)(C)C (configuration not stated)	-9	-2	-9
CN1CCCc2cc(C(CNC(=O)Cc3cccs3)N3CCCC3)ccc21 (configuration not stated)	i	-117	-164
C[C@]12C(=O)N(C3CCN(Cc4ccccc4)CC3)CC(=O)N1CCc1c2[nH]c2ccccc12	-12	-22	-14
Cc1ccc(Cn2c(C(=O)Nc3cccnc3)cc3sccc32)cc1	22	42*	8
O=C(NCCN1CCC(Cc2ccccc2)CC1)C1CCN(c2nc3ccccc3[nH]2)CC1	7	-4	1
Cc1nc(C(N)=O)c2[nH]c(=O)n(C3CCCCC3)c2n1	-97	-18	-25
CN(C(=O)c1ccc(Cl)cc1Cl)c1nnc(C23CC4CC(CC(C4)C2)C3)s1	20	10	12
COc1cccc(CNC(=O)c2ccc3c(c2)NC(=O)C2CCCN32)c1OC (configuration not stated)	-32	54*	-10
O=C1N[C@@H](Cc2ccccc2)C(=O)N2[C@H]3Nc4ccccc4[C@@]3([C@]34C[C@H]5C(=O)N[C@@H](Cc6ccccc6)C(=O)N5[C@H]3Nc3ccccc34)C[C@@H]12	49*	53*	22
COc1cccc(-n2c(Cc3cc(=O)[nH]c(=O)[nH]3)nnc2SCC(=O)NCc2ccc(F)cc2)c1	0	3	-4
CCc1ccc(NC(=O)Cn2c(=O)n(-c3ccc(CC(=O)NCc4ccco4)cc3)c(=O)c3ccccc32)cc1	-22	47*	0
CCOCCCn1c(=O)[nH]c(=O)c2c(N)c(C(=O)c3ccc(OC)c(OC)c3)sc21	-19	-12	-12
Cc1noc(C)c1S(=O)(=O)N1CCCn2nc(-c3cccnc3)cc2C1	3	-4	-9
Cc1nc(C2CN(CC(=O)Nc3sc(C)c(C)c3C)CCO2)n[nH]1 (configuration not stated)	-4	-13	-1
COc1ccc(-c2nsc(NC(=O)Cc3cccc4ccccc34)n2)cc1OC	-57	0	33*
Cc1ccc(Nc2ncc(C(=O)NCC3COc4ccccc4O3)c3ccccc23)cc1Cl (configuration not stated)	4	0	8
O=C(NCCCc1ccco1)C1CCCN1c1nnc(N2CCCC2=O)s1 (configuration not stated)	-21	-3	-1
O=C(NCc1cccc(F)c1)c1cc(N2CCCC2)n2nccc2n1	-95	-29	-16
Cc1nc(C2CCN(C(=O)c3cn[nH]c3C)C2)nc2c1CCC(=O)N2CC1CCCCC1 (configuration not stated)	7	4	0
SMILES	USP30 inh	USP17 inh	USP28 inh
COc1ccc(C(=O)CSc2nnc(-c3cccnc3)n2-c2ccccc2)cc1	52*	42*	0
Cn1c(CCN2CCCCC2)nc2cc(NC(=O)c3ccc(Cl)cc3)ccc21	-17	33*	9
O=[N+]([O-])c1ccc(N2CCOCC2)nc1N1CCOCC1	28	4	17
O=C(Nc1ccccc1F)c1oc(=O)c2ccccc2c1-c1ccccc1	-4	-10	-20
O=S1(=O)NC(=NCCc2cccc(F)c2)c2ccccc21	34*	49*	6
CN1[C@H]2CCN(C(=O)Nc3ccccc3Cl)CC[C@@H]2Oc2ccccc2S1(=O)=O	4	-9	2
Cc1cc(C)c2nc(N3CCCC(C(=O)NCCc4ccc(Cl)cc4)C3)sc2c1 (configuration not stated)	1	5	1
CCOc1ccc(NC(=O)c2cnc(Nc3ccc(OC)cc3)c3ccccc23)cc1	-12	8	-14
CC(=O)c1ccc(NC(=O)/C(=C/c2ccco2)n2nnnc2-c2ccccc2)cc1	-128	51*	12
O=C(NC(C(=O)OCc1ccccc1)c1ccccc1)c1ccccc1 (configuration not stated)	32*	26	9

High-throughput results from PubChem.
